For test [1], the target named is CCAAT/enhancer-binding protein beta (Homo sapiens) (UniProt P17676). The experiment in a line: ATG_C_EBP_CIS: Attagene CIS-FACTORIAL HepG2 Assay for human CCAAT/Enhancer Binding Protein (C/EBP) beta (AID 2282927; active means hit-call score of the fitted dose curve at least 0.9, where 1 is the maximum; inactive means score below 0.9). The note with it: HepG2 Attagene cis-factorial transcription factor reporter; actives raise or lower the signal. The method, boiled down: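 Following a 24 h incubation with test chemical, transfected HepG2 cells yielded RNA whose reporter transcripts were quantified by RT-PCR and fluorescent capillary electrophoresis, with DMSO serving as baseline for bidirectional fitting.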

Test [2] can be described thus: ATG_CMV_CIS: Attagene CIS-FACTORIAL HepG2 Assay for human CMV (Internal Marker) (AID 2282928; active means hit-call score of the fitted dose curve at least 0.9, where 1 is the maximum; inactive means score below 0.9;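 further: endpoint acts as a background internal control marker rather than a target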). Particulars: HepG2 CMV promoter reporter, transcription factor profiling; actives raise or lower the signal. The method, boiled down:
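Reporter transcripts from transfected HepG2 cells are isolated after 24 h of chemical dosing, reverse-transcribed and amplified. Fragments labeled with 6-FAM are cut with HpaI and quantified by capillary electrophoresis; DMSO defines baseline.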

A short description of test [3]: ATG_AP_2_CIS: Attagene CIS-FACTORIAL HepG2 Assay for human Activator Protein 2 (AP-2) (AID 2282932; active means hit-call score of the fitted dose curve at least 0.9, where 1 is the maximum; inactive means score below 0.9). The note with it: HepG2 AP-2 cis-reporter, Attagene transcription factor profiling; actives raise or lower the signal. In short, it runs like this: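 Assay in transfected HepG2 with promoter-regulated reporters, 24 h incubation after dosing. Signal is reporter mRNA fluorescence (RT-PCR, capillary electrophoresis), analysed for both increases and decreases relative to DMSO controls.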

Test [4] can be described thus: ATG_BRE_CIS: Attagene CIS-FACTORIAL HepG2 Assay for human Bone Morphogenetic Protein (BMP) Response Element (BRE) (AID 2282933; active means hit-call score of the fitted dose curve at least 0.9, where 1 is the maximum; inactive means score below 0.9). Particulars: HepG2 BMP response element reporter, Attagene transcription factor profiling; actives raise or lower the signal. In short, it runs like this: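 Endogenous transcription factor activity read in transiently transfected HepG2 cells after 24 h chemical exposure. Bidirectional curve fitting against DMSO; readout is reporter transcript level by RT-PCR with capillary electrophoresis of labelled products.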

Test [5] deals with Transcription factor E2F1 (Homo sapiens) (UniProt Q01094). The test can be described thus: ATG_E2F_CIS: Attagene CIS-FACTORIAL HepG2 Assay for human E2F Transcription Factor 1 (AID 2282935; active means hit-call score of the fitted dose curve at least 0.9, where 1 is the maximum; inactive means score below 0.9). The note with it: HepG2 Attagene cis-reporter, E2F reporter RNA transcripts; actives raise or lower the signal. The method, boiled down:
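In this cis-factorial format, endogenous factor activity drives transfected reporters in HepG2; transcripts collected at 24 h are quantified by fluorescence after RT-PCR and capillary separation.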

Test [6] is described as follows: ATG_E_Box_CIS: Attagene CIS-FACTORIAL HepG2 Assay for human Enhancer Box (E-box) (AID 2282936; active means hit-call score of the fitted dose curve at least 0.9, where 1 is the maximum; inactive means score below 0.9). Particulars: HepG2 E-box cis-reporter transcription, actives raise or lower the signal. In short, it runs like this: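 Measured 24 h post-dosing in HepG2 cells transfected with multiple cis-regulated reporter units, signal being reporter mRNA induction detected by fluorescent RT-PCR with capillary electrophoresis; gain or loss fitted against DMSO.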

Test [7] can be described thus: ATG_M_61_CIS: Attagene CIS-FACTORIAL HepG2 Assay for M61 Transcription Factor (Internal Marker) (AID 2282937; active means hit-call score of the fitted dose curve at least 0.9, where 1 is the maximum; inactive means score below 0.9). The note with it: HepG2 Attagene CIS-FACTORIAL M61 internal marker reporter; actives raise or lower the signal. In short, it runs like this: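 Readout: fluorescent reporter mRNA fragments resolved by capillary electrophoresis after RT-PCR. Transiently transfected human HepG2 cells carried MRTU constructs reporting endogenous TF activity; 24 h chemical exposure; gain or loss of signal fitted relative to DMSO.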

Test [8] in a line: ATG_EGR_CIS: Attagene CIS-FACTORIAL HepG2 Assay for human Early Growth Response 1 (EGR1) (AID 2282938; active means hit-call score of the fitted dose curve at least 0.9, where 1 is the maximum; inactive means score below 0.9). Particulars: HepG2 Attagene CIS-FACTORIAL EGR reporter mRNA; actives raise or lower the signal. The method, boiled down:
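Read-out: fluorescent reporter-mRNA fragments resolved by capillary electrophoresis after RT-PCR, 24 h post-dose in transiently transfected HepG2. Endogenous transcription-factor activity reported via cis-element-regulated reporter units; gain or loss fitted relative to DMSO.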

Test [9] is described as follows: ATG_M_19_CIS: Attagene CIS-FACTORIAL HepG2 Assay for M19 Transcription Factor (Internal Marker) (AID 2282939; active means hit-call score of the fitted dose curve at least 0.9, where 1 is the maximum; inactive means score below 0.9). Particulars: HepG2 Attagene CIS-FACTORIAL M19 internal marker reporter; actives raise or lower the signal. The method, boiled down: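 Internal marker readout, fitted in both directions against DMSO, from HepG2 cells carrying transfected cis-element reporter constructs; RT-PCR and capillary electrophoresis of reporter mRNA after 24 h exposure.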

Test [10] is described as follows: ATG_GATA_CIS: Attagene CIS-FACTORIAL HepG2 Assay for human GATA Binding Protein (AID 2282944; active means hit-call score of the fitted dose curve at least 0.9, where 1 is the maximum; inactive means score below 0.9). Particulars: HepG2 GATA cis-element reporter, Attagene multiplex mRNA; actives raise or lower the signal. The method, boiled down:
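Reporter transcripts from a GATA cis-regulated unit, among multiplexed reporters in transfected HepG2 cells, were measured by RT-PCR with capillary electrophoresis after 24 h dosing. Induction or loss scored relative to DMSO.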

A short description of test [11]: ATG_GLI_CIS: Attagene CIS-FACTORIAL HepG2 Assay for human Zinc Finger Protein GLI1 (AID 2282945; active means hit-call score of the fitted dose curve at least 0.9, where 1 is the maximum; inactive means score below 0.9). Particulars: HepG2, Attagene cis-factorial reporter mRNA, GLI element; actives raise or lower the signal. The method, boiled down: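 HepG2 cells transiently transfected with cis-promoter multiplexed reporter units report endogenous transcription factor activity. After 24 h chemical exposure, reporter mRNA was quantified by RT-PCR, 6-FAM labelling, HpaI digestion and capillary electrophoresis, with bidirectional fitting against DMSO.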

The nature of test [12]: TOX21_p53_BLA_p2_viability: Viability Assessment in the Tox21 HCT-116 p53 Agonism Beta-lactamase Assay, Phase 2 (AID 2283591).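 Further: compound exposure lasted 16 h at 37 °C; actives lower the ATP signal meaning cytotoxicity.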 The method, boiled down:
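HCT-116 p53-bla cells (4000/well) rested 5 h at 37C, then received compounds in DMSO (217-fold dilution) for 16 h at 37C, 5% CO2. After the CCF4 read, CellTiter-Glo was added; ATP luminescence was read after 30 min at room temperature.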

The target in test [13] is Cellular tumor antigen p53 (Homo sapiens) (UniProt P04637). The experiment in a line: TOX21_p53_BLA_p2_ratio: Tox21 HCT-116 p53 Agonism Beta-lactamase Assay, Ratio, Phase 2 (AID 2283592). The method, boiled down: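 DMSO-normalized, positive-direction endpoint derived from the 460 nm/530 nm FRET ratio in HCT116 p53 beta-lactamase reporter cells exposed 16 h at 37C and loaded with CCF4-AM for 2 h.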

Test [14] is described as follows: TOX21_p53_BLA_p3_viability: Viability Assessment in the Tox21 HCT-116 p53 Agonism Beta-lactamase Assay, Phase 3 (AID 2283593).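 Further: cells exposed to compound for 16 h before reading.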 The method, boiled down: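 HCT-116 cells (4000/well) rested 5 h at 37C, then got DMSO compounds by pin tool (217-fold dilution) for 16 h at 37C, 5% CO2. After the bla read, CellTiter-Glo was added and luminescence read at 30 min, room temperature.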

Test [15] concerns the target Cellular tumor antigen p53 (Homo sapiens) (UniProt P04637). The experiment in a line: TOX21_p53_BLA_p3_ratio: Tox21 HCT-116 p53 Agonism Beta-lactamase Assay, Ratio, Phase 3 (AID 2283596). The method, boiled down: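 Cells were seeded at 4000/well, rested 5 h at 37C, then dosed with DMSO compound solutions (217-fold dilution) for 16 h. CCF4-AM substrate was loaded for 2 h at room temperature, and the 460/530 nm emission ratio was fitted for gain of signal versus DMSO.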

Test [16] can be described thus: TOX21_p53_BLA_p4_viability: Viability Assessment in the Tox21 HCT-116 p53 Agonism Beta-lactamase Assay, Phase 4 (AID 2283597).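 Further: hits lower the luminescence signal meaning cytotoxicity.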 The method, boiled down: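 In this multiplexed secondary endpoint, HCT116 cells (4000 per well, compound at 5 h, 16 h treatment) received CellTiter-Glo after the beta-lactamase read. Luminescence after 30 min RT reflects ATP, and falling signal marks cytotoxicity.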

The target in test [17] is Cellular tumor antigen p53 (Homo sapiens) (UniProt P04637). The test can be described thus: TOX21_p53_BLA_p5_ratio: Tox21 HCT-116 p53 Agonism Beta-lactamase Assay, Ratio, Phase 5 (AID 2283599). In short, it runs like this:
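HCT-116 cells carrying a p53-inducible beta-lactamase reporter were seeded at 4000 cells/well and dosed after 5 h with compound in DMSO (217-fold dilution). After 16 h at 37C, CCF4-AM substrate was added for 2 h, and the 460/530 nm emission ratio was scored as gain-of-signal versus DMSO.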

The nature of test [18]: TOX21_p53_BLA_p5_viability: Viability Assessment in the Tox21 HCT-116 p53 Agonism Beta-lactamase Assay, Phase 5 (AID 2283600). The method, boiled down: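 Here cell health was gauged by ATP levels in wells holding 4000 cells, each treated 16 h with DMSO-delivered compounds at 217-fold dilution; reduced luminescence marked toxicity.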
Test [19] addresses Cellular tumor antigen p53 (Homo sapiens) (UniProt P04637). The experiment in a line: TOX21_p53_BLA_p4_ratio: Tox21 HCT-116 p53 Agonism Beta-lactamase Assay, Ratio, Phase 4 (AID 2283601). In short, it runs like this:
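HCT116 cells carrying an inducible beta-lactamase reporter were plated at 4000 cells/well, rested 5 h, then exposed to compounds in DMSO (217-fold dilution) for 16 h at 37C. CCF4-AM substrate was loaded 2 h at room temperature; 460/530 nm emission ratio scored gain-of-signal versus DMSO.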

Test [20] deals with Estrogen receptor (Homo sapiens) (UniProt P03372). The experiment in a line: NVS_NR_hER: NovaScreen (NVS) Nuclear Receptor Binding Assay for human Estrogen Receptor (ER) (AID 2283348). In short, it runs like this:
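Radiodetection of ligand displacement in a lysate-based, cell-free format using MCF7 extracts, read at 18 hours. Duplicate 25 uM primary testing, then concentration series for actives.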

Records with an inconclusive call do not appear. Calls of active or inactive are those of the source. How the source made its calls, unless noted: active means hit-call score of the fitted dose curve at least 0.9, where 1 is the maximum; inconclusive means response in the unintended direction; inactive means score below 0.9.

Sequence of Transcription factor E2F1 (Homo sapiens) (Q01094 whole entry, looked up): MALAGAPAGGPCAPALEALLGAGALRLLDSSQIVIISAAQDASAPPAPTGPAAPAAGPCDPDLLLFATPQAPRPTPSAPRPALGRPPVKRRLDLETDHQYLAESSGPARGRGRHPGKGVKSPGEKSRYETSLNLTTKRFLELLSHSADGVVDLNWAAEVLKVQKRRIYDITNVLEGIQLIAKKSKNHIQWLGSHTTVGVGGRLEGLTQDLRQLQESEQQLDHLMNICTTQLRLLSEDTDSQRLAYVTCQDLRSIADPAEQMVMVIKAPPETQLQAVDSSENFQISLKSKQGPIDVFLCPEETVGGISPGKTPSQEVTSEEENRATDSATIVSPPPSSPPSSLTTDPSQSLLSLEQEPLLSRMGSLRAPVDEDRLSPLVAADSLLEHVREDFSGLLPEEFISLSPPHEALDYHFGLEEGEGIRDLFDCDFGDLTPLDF
Sequence of Estrogen receptor (Homo sapiens) (P03372 whole entry, looked up): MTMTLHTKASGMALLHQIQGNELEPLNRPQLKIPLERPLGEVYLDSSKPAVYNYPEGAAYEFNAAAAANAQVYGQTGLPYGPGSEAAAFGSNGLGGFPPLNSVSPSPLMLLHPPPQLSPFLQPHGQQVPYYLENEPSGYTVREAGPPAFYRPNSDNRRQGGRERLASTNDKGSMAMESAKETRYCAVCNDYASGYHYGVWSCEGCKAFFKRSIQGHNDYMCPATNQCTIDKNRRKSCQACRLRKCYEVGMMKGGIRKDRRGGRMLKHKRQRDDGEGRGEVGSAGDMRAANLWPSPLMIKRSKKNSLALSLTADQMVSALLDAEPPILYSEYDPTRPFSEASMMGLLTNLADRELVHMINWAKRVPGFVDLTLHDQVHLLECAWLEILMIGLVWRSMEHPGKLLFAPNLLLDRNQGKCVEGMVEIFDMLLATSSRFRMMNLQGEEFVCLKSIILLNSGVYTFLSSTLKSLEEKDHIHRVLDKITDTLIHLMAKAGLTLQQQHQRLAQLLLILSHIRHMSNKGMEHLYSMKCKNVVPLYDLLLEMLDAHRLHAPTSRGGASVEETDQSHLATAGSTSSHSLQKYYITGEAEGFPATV
Sequence of CCAAT/enhancer-binding protein beta (Homo sapiens) (P17676 whole entry, looked up): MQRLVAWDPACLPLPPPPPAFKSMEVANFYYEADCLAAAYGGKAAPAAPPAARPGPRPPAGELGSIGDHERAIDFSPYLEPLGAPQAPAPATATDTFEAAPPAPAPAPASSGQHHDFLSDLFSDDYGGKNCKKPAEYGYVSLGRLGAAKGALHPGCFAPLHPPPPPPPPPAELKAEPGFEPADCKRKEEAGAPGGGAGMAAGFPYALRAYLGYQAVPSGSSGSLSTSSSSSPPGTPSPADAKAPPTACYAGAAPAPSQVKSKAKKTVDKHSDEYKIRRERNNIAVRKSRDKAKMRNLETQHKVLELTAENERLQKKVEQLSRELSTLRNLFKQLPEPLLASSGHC
Sequence of Cellular tumor antigen p53 (Homo sapiens) (P04637 whole entry, looked up): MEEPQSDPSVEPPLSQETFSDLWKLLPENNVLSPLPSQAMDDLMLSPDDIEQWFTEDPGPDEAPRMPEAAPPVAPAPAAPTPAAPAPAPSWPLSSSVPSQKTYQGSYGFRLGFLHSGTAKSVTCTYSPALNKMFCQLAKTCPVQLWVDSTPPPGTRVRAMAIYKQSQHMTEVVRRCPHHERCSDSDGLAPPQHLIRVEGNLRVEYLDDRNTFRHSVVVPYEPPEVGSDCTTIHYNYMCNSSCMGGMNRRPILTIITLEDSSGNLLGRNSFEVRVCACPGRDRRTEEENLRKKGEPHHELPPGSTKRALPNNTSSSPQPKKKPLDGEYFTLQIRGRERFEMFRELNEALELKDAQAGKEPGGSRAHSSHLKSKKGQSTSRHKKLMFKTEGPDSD

As to `COc1c2occc2cc2ccc(=O)oc12`, the AC50 was 63.8 µM (active) in test [1] and 59.2 µM (active) in [2]. For the same molecule, the molecule was called inactive in test [3], in test [4], in test [5], in test [6], in [7] and in test [8]. The call in [9], in [10], in test [11], in [12], in test [13] and in test [14] was inactive. Further, the result in test [15], in test [16], in test [17], in test [18] and in [19] was inactive.

As for `CC(=O)CC(=O)OC(C)(C)C`, the result in [20], in [12], in test [13], in test [14], in test [15] and in test [16] was inactive. For the same molecule, the result in test [17] and in [19] was inactive.

In the case of `COc1ccc2ccccc2c1`, the outcome in test [1], in test [2], in test [3], in [4], in test [5] and in test [6] was inactive. Besides, the molecule was classed as inactive in test [7], in [8], in [9], in test [10] and in test [11].

In the case of `CC(C)(C)C(=O)C(=O)O`, the result in [20], in test [13], in [17], in test [18] and in test [19] was inactive.

For the molecule `CC[N+](CC)(CC(=O)Nc1c(C)cccc1C)Cc1ccccc1`, the outcome in test [1], in test [2], in test [3], in [4], in [5] and in test [6] was inactive. For the same molecule, the outcome in [7], in test [8], in test [9], in test [10] and in [11] was inactive.

On to `CCCCCCCCCCCCSC#N`, for which the call in test [20], in test [13], in test [14], in test [15] and in test [16] was inactive.

As for `CCCCC(CC)COC(=O)C=Cc1ccc(OC)cc1` (centres undefined), the result in test [12], in test [13], in test [14], in test [15], in test [16] and in test [17] was inactive. Moreover, the result in [18] was inactive.

For `C=CCOCC(CC)(CO)COCC=C`, the outcome in test [1], in test [2], in test [3], in [4], in test [5] and in [6] was inactive. Also, the molecule was classed as inactive in test [7], in [8], in [9], in test [10], in test [11] and in test [12]. The result in [13], in test [14], in test [15], in [16] and in test [18] was inactive.

Turning to `C1CN(CCOCCN2CCOCC2)CCO1`, the call in [12] and in test [15] was inactive.

On to `CC/C=C\CCO`, for which the outcome in test [1], in test [2], in test [3], in test [4], in [5] and in test [6] was inactive. For the same molecule, the molecule was called inactive in test [7], in test [8], in test [9], in test [10], in test [11] and in test [13]. For the same molecule, the outcome in test [17] and in test [18] was inactive.

These data come from PubChem BioAssay (EPA / NIEHS).
